Assay results reported in PubChem BioAssay (NCATS).
Inconclusive results are not listed. A call without a number means that no potency is given here. Activity calls are given as the source filed them. Calls come from the whole dose curve; as a rule, active = well fitted inhibition curve with a large enough effect; inconclusive = small, poorly fitted or top-dose-only effect; inactive = flat fitted curve, though single readings scatter.

biological target: Calcium and integrin-binding protein 1 (Homo sapiens) (UniProt Q99828); assay: Primary qHTS for Identification of Calcium Integrin Binding Protein 1 (CIB1) Competitor (AID 1508620); settings: CIB1-GST / FITC-alphaIIb peptide fluorescence polarization; series mostly up to 114 µM; note: top concentration of the series differs between compounds
Method in brief: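 Fluorescence polarization competition: GST-tagged CIB1 (1 uM final) preincubated with compound 15 min at room temperature, then FITC-labelled alphaIIb peptide (100 nM final) added. After 15 min at room temperature, polarization read at Ex 480/Em 540.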

Calcium and integrin-binding protein 1 (Homo sapiens), sequence (Q99828 whole entry, looked up): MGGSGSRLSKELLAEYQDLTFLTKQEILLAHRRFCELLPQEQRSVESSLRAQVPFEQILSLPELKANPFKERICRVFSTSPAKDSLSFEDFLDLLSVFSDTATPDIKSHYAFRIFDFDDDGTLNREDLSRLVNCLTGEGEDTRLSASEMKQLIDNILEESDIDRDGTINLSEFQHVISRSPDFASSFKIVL

| Structure (SMILES) | Potency |
| --- | --- |
| Cc1cc(C)nc(NC(=S)N2CCN(c3nncs3)CC2)c1 | inactive |
| S=P(c1ccccc1)(c1ccccc1)c1nc(CCCc2ccccc2)n2ccccc12 | inactive |
| O=C(Cn1cc(CNC(=O)C2CCCCC2)nn1)Nc1cc(C(F)(F)F)ccc1Cl | inactive |
| COc1ccc(-c2cncc(NC(=O)c3cccs3)c2)cc1OC | inactive |
| NC(=O)C1CCN(c2nc(-c3cc4ccccc4o3)cs2)CC1 | inactive |
| N#CN1CCC(NC(=O)c2ccc(F)cc2)CC1 | inactive |
| Oc1cc(NCc2ccc(Cl)cc2)cc2cccnc12 | inactive |
| CC(=O)NC(c1ccco1)c1cc(Br)c2cccnc2c1O (centres undefined) | inactive |
| COc1ccc(-c2ccc3ncnc(NCC4CCCO4)c3c2)cc1OC (centres undefined) | inactive |
| CN1CCCC1CCNc1ncnc2ccc(-c3ccc4c(c3)OCO4)cc12 (centres undefined) | inactive |
| CCOC(=O)c1ccc(-n2cnc3c(c2=N)C(c2cccc(OC)c2)c2c(ccc4ccccc24)O3)cc1 (centres undefined) | inactive |
| N#Cc1c(-c2csc(-c3no[n+]([O-])c3C#N)c2)no[n+]1[O-] | inactive |
| NC(=O)C1CCN(c2cc(-c3ccc4c(c3)OCCCO4)ncn2)CC1 | inactive |
| Cc1ccnc(NC(=S)N2CCN(c3cccc(C(F)(F)F)n3)CC2)c1 | inactive |
| CSc1cnc(-c2ccccc2C(C)C)nc1NCc1ccc(-c2cccnc2)cc1 | inactive |
| CCOC(=O)c1nc(NCc2ccccc2)sc1C | inactive |
| O=C(N1CCc2ccc(S(=O)(=O)N3CCN(S(=O)(=O)c4ccc5c(c4)OCCO5)CC3)cc2C1)C(F)(F)F | inactive |
| Cc1ccc(-c2ccc(=O)n(CC(=O)NCCCc3ccccc3)n2)cc1 | inactive |
| Cc1cc(C)nc(NC(=S)N2CCN(c3cc(C#N)cc(C#N)c3)CC2)c1 | inactive |
| CC(=O)Nc1sc2c(c1-c1nc3ccccc3s1)CN(C1COC1)C2 | inactive |

| Structure (SMILES) | Potency |
| --- | --- |
| CC(C)(C)c1ccc(C(=O)Nc2ccc(-c3nc4ccccc4[nH]3)cc2)cc1 | inactive |
| Cc1ccc(-c2nc3ccccc3s2)cc1NC(=O)c1ccc(-c2cccc(Cl)c2)o1 | inactive |
| COc1ccc(COc2ccc(-c3nc4ccccc4[nH]3)cc2)cc1OC | inactive |
| N#Cc1nc(Nc2cc(F)cc(Cl)c2)nc(NC2CCCC2)n1 | inactive |
| COc1ccc(C2=Nn3c(nnc3-c3ccccc3OC)SC2)cc1 | inactive |
| COc1ccc(NS(=O)(=O)c2ccccc2)cc1NS(=O)(=O)c1ccccc1 | inactive |
| Cc1cc2c(s1)c1cnn(Cc3ccccc3)c(=O)c1n2C | inactive |
| CCCC1CCN(C(=O)CC(c2ccc3c(c2)OCO3)c2c(O)cc(OC)cc2OC)C1 (centres undefined) | inactive |
| N=c1c2c(ncn1-c1ccccc1)Oc1ccc3ccccc3c1C2c1ccc2c(c1)OCCO2 (centres undefined) | inactive |
| Fc1cc(Nc2nc(-c3ccncc3)nc3ccccc23)ccc1-c1cccnc1 | inactive |
| Cc1ccc(NS(=O)(=O)c2cc3c(cc2Cl)NC(=O)CO3)cc1Cl | inactive |
| COc1cccc(C2=Nn3c(nnc3-c3cccc(OC)c3)SC2)c1 | inactive |
| O=S(=O)(Nc1ccccc1)c1ccc(NCc2cccc(Cl)c2O)cc1 | inactive |
| O=C1c2ccccc2C(=O)N1Cc1ccccc1 | inactive |
| Clc1ccccc1-c1nc(NCc2ccc(-c3cccnc3)cc2)c2ccccc2n1 | inactive |
| Cc1ccc(N(C)S(=O)(=O)c2ccc3c(c2)CCC(=O)N3)cc1C | inactive |
| Cc1ccc(NCc2ccc(O)c3ncccc23)c(F)c1 | inactive |
| O=C(OCC#CCSc1nnc(-c2cccc3ncccc23)o1)c1ccc(F)cc1 | inactive |
| O=S1(=O)N=C(Sc2cccc3cccnc23)c2ccccc21 | inactive |
